Data published in the supplement of paper PMC6555819.

Columns and labels:
Test in all cases: PBM binding z-score (relative to random genomic background probes); higher = stronger binding; sequences stand for … in GC…GCGATTGACAGCGTAGAATGAAGG
[1] = tested on: RARb homodimer (NR concentration 270 nM)
Method in brief: (§1)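 For binding z-scores, the reference was random background probes on custom Agilent 4×180K protein-binding microarrays. These arrays were incubated 1 h with ligand-free nuclear receptor dimers in PBS pH 7.4, 2% milk, 0.02% Triton X-100, 1 mM DTT, 0.2 mg/mL BSA and 0.4 mg/ml salmon testes DNA. Fluorescence was scanned after antibody detection of each partner (one per run) and regression-normalized.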

[2] = tested on: RARg:RXRa (NR concentration 270 nM, RXRa partner concentration 90 nM)
Method in brief: as §1

[3] = tested on: RARg homodimer (NR concentration 270 nM)
Method in brief: as §1

[4] = tested on: RXRa DBDmut IVT, anti-RXR (DBD mutation: RXRa K156A/R161A, NR concentration 90 nM)
Method in brief: as §1

[5] = tested on: RXRa homodimer (NR concentration 180 nM)
Method in brief: as §1

[6] = tested on: THRa:RXRa (NR concentration 90 nM, RXRa partner concentration 90 nM)
Method in brief: as §1

[7] = tested on: THRa homodimer (NR concentration 90 nM)
Method in brief: as §1

[8] = tested on: VDR homodimer (NR concentration 270 nM)
Method in brief: as §1

Sequence | PBM binding z-score [1] | PBM binding z-score [2] | PBM binding z-score [3] | PBM binding z-score [4] | PBM binding z-score [5] | PBM binding z-score [6] | PBM binding z-score [7] | PBM binding z-score [8]
CTACCAAAGTGAACAAGGTCGTTGATTACTATTC | 1.32 | 0.65 | 0.529 | 1.69 | 0.996 | 1.94 | 1.24 | 2.22
AACACAGGGTCATCGTAGGCCAGAGTACGCACAG | 3.59 | 5.74 | 5.13 | 3.79 | 6.58 | 4.5 | 1.69 | 3.84
CCGGACAGGTGAAAGGTAACTCAGTCTGGTACGC | 0.991 | 1.57 | 0.863 | -0.0224 | 1.89 | 0.766 | 0.12 | 0.0749
CCTATTAGTTGGCCATAAGGGCAACCGAAGCTCG | 1.46 | 0.564 | 0.624 | 0.223 | 0.155 | 1.3 | 0.895 | 0.172
CCAGACAGTTGAAAGGTAACTCAGTCTGGTACGC | 0.351 | 0.456 | 0.357 | 0.511 | 0.993 | 0.38 | -0.129 | -0.355
TCTTCTAGATCAACAGGAGGTTAAGAAAGATCGA | 0.617 | 0.984 | 0.501 | 0.855 | 1.01 | 0.77 | -0.076 | -0.175
GGAACGAGGGCATTCAAGTTGATAGCATGGCGAT | 0.771 | 1.04 | 1.74 | 3.23 | 0.697 | 3.52 | -0.291 | 2.77
CAAACTAGGTAACGAAAGGTCAAAGTCGAATGAC | 4.76 | 5.68 | 5.08 | 1.05 | 6.35 | 4 | 1.16 | 2.25
AGAACGAGGGCAATGAGTTGATAGAACGGGTGGC | 0.861 | 1.14 | 1.61 | 2.13 | 0.744 | 0.969 | -0.182 | 2.82
TCATATAGGAAAACAGGTGAAAGTCCGTAAGTTA | 0.455 | 0.219 | 0.0668 | 1.81 | 1.17 | 0.338 | 0.187 | 0.639
TAGCCTAGGTCATTGGCCCAGTATAGTACGCATC | 2.57 | 3.61 | 4.14 | 1.51 | 2.56 | 2.76 | 0.907 | 0.973
CCAGACCGGTGAGAAGGTAACTCAGCCTCGATTA | 0.199 | 0.0096 | 0.0397 | -0.539 | -0.308 | -0.0126 | -0.0326 | 0.281
TGAACGAGGTTATAAGATCAGGGAACGTTGCAAA | 0.253 | 1.53 | 1.1 | 0.444 | 2.02 | 1.43 | -0.282 | 0.372
CCTTACGGATCACTGACAGGTTATAGCATTTGGA | 0.537 | 0.614 | 0.579 | 0.744 | 0.347 | 0.372 | 0.628 | 0.612
GCACGGAGGACAAGGTCAGAGCTTTGTCCGTAGA | 3.22 | 3.17 | 3.57 | 1.01 | 2.56 | 2.89 | 1.58 | 0.622
CAAACTAGGTCAAGGTCAAAGTTGGTTTGTGCCA | 5.15 | 6.1 | 6.67 | 3.1 | 6.01 | 4.39 | 3.85 | 4.14
ATCGAAAGGTCGTGATGTGAGTATACAGAAAGGC | 2.33 | 3.91 | 3.35 | 1.1 | 4.56 | 2.34 | 0.0191 | 0.997
CGTCCAAGGTCAGAGAGGTCAGAGAATGCCGAGT | 5.37 | 6.29 | 7.09 | 3.52 | 6.16 | 4.53 | 2.72 | 5.54
CCTATTAGTTGACCATAAGGACAACCGAAGCTCG | 1.71 | 1.36 | 1.28 | 0.69 | 0.852 | 3.42 | 3.91 | 1.1
CCTAGCAGGCCAATCTGGGGCACTCAAGGCTTGA | 0.233 | -0.125 | 0.0351 | -0.585 | -0.29 | 1.65 | -0.87 | -0.374
ACAGACAGGTGATGAAGGTAACTCTGGCTATCAT | -0.162 | 0.325 | 0.249 | -0.432 | 0.387 | 0.0574 | -0.327 | -0.648
TCTAGCAGACCAGAGGGTCACTCAAGAGGTACGG | 2.18 | 1.95 | 1.42 | -0.0475 | 2.19 | 1.43 | -0.387 | 0.415
TAGCCTAGGTCATGGGACAGTATACCACGCGAAC | 3.25 | 4.44 | 4.59 | 0.981 | 3.62 | 3.35 | 1.62 | 0.784
ATATGTAGGTGATCGGGTCATTCAGTTTGCGCAT | 2.55 | 2.48 | 1.78 | 1.09 | 2.44 | 2.91 | 2.14 | 3.46
ATATGTAGGTTAAGGGTGATTCAGGTTGGTTCGC | 1.8 | 1.14 | 1.06 | 0.792 | 1.62 | 1.56 | 1.39 | 1.41
AGTAGTTGGTCAGCTGAGGTCACACACAATTCGG | 4.45 | 4.21 | 4.62 | 1.36 | 4.2 | 4.88 | 5 | 3.98
GCATATCGGTAATACAAGGTGAAAGTCCGATTGT | 0.774 | 0.308 | 0.268 | 0.112 | 0.446 | 3.07 | 0.911 | -0.28
AGAATGAGGTTATACGTAGATCAGGCAAGAAAGT | 0.646 | 1.78 | 1.11 | 1.62 | 2.14 | 2.26 | 0.402 | 0.719
